Test results as given in paper PMC9911399, “Two distinct binding modes provide the RNA-binding protein RbFox with extraordinary sequence specificity”.
Positions count from the first letter of the chain named. The full ranking holds about 16,000 sequences; the median of “ka relative to ugcaugu” is about 0.0091, and the highest 2% start at about 0.032. The full list was thinned out, with the highest values kept by preference.

T1: RBFOX1 RRM (Homo sapiens, UniProt Q9NWB1 109-208)
T1 sequence: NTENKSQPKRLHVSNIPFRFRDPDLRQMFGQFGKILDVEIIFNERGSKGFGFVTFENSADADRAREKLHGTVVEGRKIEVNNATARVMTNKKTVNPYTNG

B1: UGUGACC (DNA:RNA)
RNA: GGGAGACCGGAAUUCAGAUUGUCCUGUGACCUUAAAUCCCGUCGUAGCCACCA
DNA 1: CAATCTGAATTCCGGTCTCCC
DNA 2: TGGTGGCTACGACGGGATT
B2: CAAGGCG (DNA:RNA)
RNA: B1 RNA with U25C, G26A, U27A, A29G, C31G
DNA 1: CAATCTGAATTCCGGTCTCCC
DNA 2: TGGTGGCTACGACGGGATT
B3: CUCGCUC (DNA:RNA)
RNA: B1 RNA with U25C, G26U, U27C, A29C, C30U
DNA 1: CAATCTGAATTCCGGTCTCCC
DNA 2: TGGTGGCTACGACGGGATT
B4: UUUUCCG (DNA:RNA)
RNA: B1 RNA with G26U, G28U, A29C, C31G
DNA 1: CAATCTGAATTCCGGTCTCCC
DNA 2: TGGTGGCTACGACGGGATT
B5: CAUCAAA (DNA:RNA)
RNA: B1 RNA with U25C, G26A, G28C, C30A, C31A
DNA 1: CAATCTGAATTCCGGTCTCCC
DNA 2: TGGTGGCTACGACGGGATT
B6: GCCGGCC (DNA:RNA)
RNA: B1 RNA with U25G, G26C, U27C, A29G
DNA 1: CAATCTGAATTCCGGTCTCCC
DNA 2: TGGTGGCTACGACGGGATT
B7: UACAGCU (DNA:RNA)
RNA: B1 RNA with G26A, U27C, G28A, A29G, C31U
DNA 1: CAATCTGAATTCCGGTCTCCC
DNA 2: TGGTGGCTACGACGGGATT
B8: CUGCAUA (DNA:RNA)
RNA: B1 RNA with U25C, G26U, U27G, G28C, C30U, C31A
DNA 1: CAATCTGAATTCCGGTCTCCC
DNA 2: TGGTGGCTACGACGGGATT
B9: UGCAUAU (DNA:RNA)
RNA: B1 RNA with U27C, G28A, A29U, C30A, C31U
DNA 1: CAATCTGAATTCCGGTCTCCC
DNA 2: TGGTGGCTACGACGGGATT
B10: CUGCAUG (DNA:RNA)
RNA: B1 RNA with U25C, G26U, U27G, G28C, C30U, C31G
DNA 1: CAATCTGAATTCCGGTCTCCC
DNA 2: TGGTGGCTACGACGGGATT
B11: UGCAUUU (DNA:RNA)
RNA: B1 RNA with U27C, G28A, A29U, C30U, C31U
DNA 1: CAATCTGAATTCCGGTCTCCC
DNA 2: TGGTGGCTACGACGGGATT
B12: CUGCAUC (DNA:RNA)
RNA: B1 RNA with U25C, G26U, U27G, G28C, C30U
DNA 1: CAATCTGAATTCCGGTCTCCC
DNA 2: TGGTGGCTACGACGGGATT
B13: UGCAUGU (DNA:RNA)
RNA: B1 RNA with U27C, G28A, A29U, C30G, C31U
DNA 1: CAATCTGAATTCCGGTCTCCC
DNA 2: TGGTGGCTACGACGGGATT
B14: GCUGUAU (DNA:RNA)
RNA: B1 RNA with U25G, G26C, A29U, C30A, C31U
DNA 1: CAATCTGAATTCCGGTCTCCC
DNA 2: TGGTGGCTACGACGGGATT
B15: AUACGAU (DNA:RNA)
RNA: GGGAGACCGGAAUUCAGAUUGUCCAUACGAUUUAAAUCCCGUCGUAGCCACCA
DNA 1: CAATCTGAATTCCGGTCTCCC
DNA 2: TGGTGGCTACGACGGGATT
B16: AUUCUCC (DNA:RNA)
RNA: B15 RNA with A27U, G29U, A30C, U31C
DNA 1: CAATCTGAATTCCGGTCTCCC
DNA 2: TGGTGGCTACGACGGGATT
B17: CACCUGC (DNA:RNA)
RNA: B15 RNA with A25C, U26A, A27C, G29U, A30G, U31C
DNA 1: CAATCTGAATTCCGGTCTCCC
DNA 2: TGGTGGCTACGACGGGATT
B18: GUACUCU (DNA:RNA)
RNA: B15 RNA with A25G, G29U, A30C
DNA 1: CAATCTGAATTCCGGTCTCCC
DNA 2: TGGTGGCTACGACGGGATT
B19: GGGGUCC (DNA:RNA)
RNA: B1 RNA with U25G, U27G, A29U
DNA 1: CAATCTGAATTCCGGTCTCCC
DNA 2: TGGTGGCTACGACGGGATT
B20: GGGUCCG (DNA:RNA)
RNA: B1 RNA with U25G, U27G, G28U, A29C, C31G
DNA 1: CAATCTGAATTCCGGTCTCCC
DNA 2: TGGTGGCTACGACGGGATT
B21: CGUACUC (DNA:RNA)
RNA: B1 RNA with U25C, G28A, A29C, C30U
DNA 1: CAATCTGAATTCCGGTCTCCC
DNA 2: TGGTGGCTACGACGGGATT
B22: GGGGAGA (DNA:RNA)
RNA: B1 RNA with U25G, U27G, C30G, C31A
DNA 1: CAATCTGAATTCCGGTCTCCC
DNA 2: TGGTGGCTACGACGGGATT
B23: GGUACUC (DNA:RNA)
RNA: B1 RNA with U25G, G28A, A29C, C30U
DNA 1: CAATCTGAATTCCGGTCTCCC
DNA 2: TGGTGGCTACGACGGGATT
B24: GGGUACU (DNA:RNA)
RNA: B1 RNA with U25G, U27G, G28U, C31U
DNA 1: CAATCTGAATTCCGGTCTCCC
DNA 2: TGGTGGCTACGACGGGATT
B25: CGGGUAC (DNA:RNA)
RNA: B1 RNA with U25C, U27G, A29U, C30A
DNA 1: CAATCTGAATTCCGGTCTCCC
DNA 2: TGGTGGCTACGACGGGATT
B26: GGGUCGU (DNA:RNA)
RNA: B15 RNA with A25G, U26G, A27G, C28U, G29C, A30G
DNA 1: CAATCTGAATTCCGGTCTCCC
DNA 2: TGGTGGCTACGACGGGATT
B27: GGGGUCG (DNA:RNA)
RNA: B1 RNA with U25G, U27G, A29U, C31G
DNA 1: CAATCTGAATTCCGGTCTCCC
DNA 2: TGGTGGCTACGACGGGATT
B28: GGGGUAC (DNA:RNA)
RNA: B1 RNA with U25G, U27G, A29U, C30A
DNA 1: CAATCTGAATTCCGGTCTCCC
DNA 2: TGGTGGCTACGACGGGATT
B29: CGGGUCG (DNA:RNA)
RNA: B1 RNA with U25C, U27G, A29U, C31G
DNA 1: CAATCTGAATTCCGGTCTCCC
DNA 2: TGGTGGCTACGACGGGATT
B30: AGCUCAC (DNA:RNA)
RNA: B15 RNA with U26G, A27C, C28U, G29C, U31C
DNA 1: CAATCTGAATTCCGGTCTCCC
DNA 2: TGGTGGCTACGACGGGATT
B31: ACUGACU (DNA:RNA)
RNA: B1 RNA with U25A, G26C, C31U
DNA 1: CAATCTGAATTCCGGTCTCCC
DNA 2: TGGTGGCTACGACGGGATT

The binders below were run against T1, RBFOX1 RRM (assay: EMSA; HiTS-Eq, 1 nM pool, 10 min; buffer printed only for the single-RNA assays: 10 mM Tris pH 7.5, 150 mM NaCl, 3.4 mM EDTA, 0.001% NP-40, 30 C). Details: tags: His6 N-terminal (pET28a); label: 5' 32P.
Summary of the method: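 These values rest on relative association constants, computed from read-count changes of each RNA species versus the control reaction and normalised to the cognate motif. Reads came from free RNA recovered by 8% native PAGE after purified RbFox RRM (wild type or mutant) at increasing concentrations was equilibrated for 10 min in 50 µL with 1 nM of a 5′-radiolabelled pool with 7 randomized nucleotides and DNA-annealed flanks.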
For B1, the binding signal was 0.0155 KA relative to UGCAUGU.
With B2 the binding signal was 0.00837 KA relative to UGCAUGU.
B3 was tested, and the binding signal was 0.00968 KA relative to UGCAUGU.
With B4 the binding signal was 0.0112 KA relative to UGCAUGU.
For B5, the binding signal was 0.00054 KA relative to UGCAUGU.
In the case of B6, the binding signal is reported as 0.0116 KA relative to UGCAUGU.
B7 was tested, and the binding signal was 0.00395 KA relative to UGCAUGU.
In the case of B8, the binding signal is reported as 0.017 KA relative to UGCAUGU.
For B9, the binding signal was 0.0115 KA relative to UGCAUGU.
B10 was tested, and the binding signal was 1.04 KA relative to UGCAUGU.
For B11, the binding signal was 0.0179 KA relative to UGCAUGU.
In the case of B12, the binding signal is reported as 0.0212 KA relative to UGCAUGU.
For B13, the binding signal was 1 KA relative to UGCAUGU.
In the case of B14, the binding signal is reported as 0.013 KA relative to UGCAUGU.
In the case of B15, the binding signal is reported as 0.00313 KA relative to UGCAUGU.
In the case of B16, the binding signal is reported as 0.00179 KA relative to UGCAUGU.
For B17, the binding signal was 0.00791 KA relative to UGCAUGU.
B18 was tested, and the binding signal was 0.0101 KA relative to UGCAUGU.
In the case of B19, the binding signal is reported as 0.0259 KA relative to UGCAUGU.
In the case of B20, the binding signal is reported as 0.0257 KA relative to UGCAUGU.
With B21 the binding signal was 0.00584 KA relative to UGCAUGU.
B22 was tested, and the binding signal was 0.0242 KA relative to UGCAUGU.
In the case of B23, the binding signal is reported as 0.032 KA relative to UGCAUGU.
In the case of B24, the binding signal is reported as 0.0165 KA relative to UGCAUGU.
B25 was tested, and the binding signal was 0.0309 KA relative to UGCAUGU.
In the case of B26, the binding signal is reported as 0.0214 KA relative to UGCAUGU.
For B27, the binding signal was 0.0492 KA relative to UGCAUGU.
B28 was tested, and the binding signal was 0.0356 KA relative to UGCAUGU.
For B29, the binding signal was 0.0322 KA relative to UGCAUGU.
B30 was tested, and the binding signal was 0.00457 KA relative to UGCAUGU.
For B31, the binding signal was 0.00677 KA relative to UGCAUGU.
